Experimental data: PubChem BioAssay (NCATS)
“And” between values parts separate entries of the source, which are not always exact repeats. Identical values can stand only once. Results filed as inconclusive are left out. The source made the active and inactive calls. Unless noted, the call rests on the fitted dose curve.

How the values were obtained:
[1] = molecular target: Bile acid receptor (Homo sapiens) (UniProt Q96RI1); assay: qHTS assay for small molecule agonists of farnesoid X receptor signaling (AID 588527); settings: HEK293T FXR-UAS-bla, beta-lactamase ratio, 16 h; activation: stronger effect = higher value;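 further: series mostly up to about 77 µM; 0% = vehicle basal and 100% = reference agonist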
Sequence of Bile acid receptor (Homo sapiens) (Q96RI1 whole entry, looked up): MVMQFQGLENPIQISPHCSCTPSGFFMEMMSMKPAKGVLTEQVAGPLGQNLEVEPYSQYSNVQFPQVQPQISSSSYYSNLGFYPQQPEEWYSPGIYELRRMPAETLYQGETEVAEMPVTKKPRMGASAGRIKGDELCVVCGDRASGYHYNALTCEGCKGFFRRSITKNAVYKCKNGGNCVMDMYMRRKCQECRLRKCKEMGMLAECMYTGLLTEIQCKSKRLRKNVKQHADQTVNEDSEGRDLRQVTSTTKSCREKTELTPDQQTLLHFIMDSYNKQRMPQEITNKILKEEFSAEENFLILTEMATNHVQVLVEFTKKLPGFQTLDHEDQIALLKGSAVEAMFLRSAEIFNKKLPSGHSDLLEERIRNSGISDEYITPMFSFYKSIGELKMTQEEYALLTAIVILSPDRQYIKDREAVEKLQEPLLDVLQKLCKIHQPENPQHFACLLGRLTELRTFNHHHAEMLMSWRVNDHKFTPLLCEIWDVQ
Procedure, shortened: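 Read-out: beta-lactamase reporter fluorescence with CCF4 substrate in GeneBLAzer FXR-UAS-bla HEK293T cells, after 16 h compound exposure at 37 C. Response scaled between DMSO basal (0%) and chenodeoxycholic acid at 100 uM (100%).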

[2] = molecular target: Glucocorticoid receptor (Homo sapiens) (UniProt P04150); assay: qHTS assay for small molecule agonists of glucocorticoid receptor signaling (AID 588532; active means well fitted curve in the direction sought with a large enough effect in the signal ratio, with a control signal flat; the % refers to the signal ratio;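 further: 100% = dexamethasone at 0.1 µM and 0% = DMSO only wells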); settings: HeLa MMTV-bla, beta-lactamase ratio, agonist, 18 h; activation: stronger effect = higher value, percent of dexamethasone control, DMSO zero
Sequence of Glucocorticoid receptor (Homo sapiens) (P04150 whole entry, looked up): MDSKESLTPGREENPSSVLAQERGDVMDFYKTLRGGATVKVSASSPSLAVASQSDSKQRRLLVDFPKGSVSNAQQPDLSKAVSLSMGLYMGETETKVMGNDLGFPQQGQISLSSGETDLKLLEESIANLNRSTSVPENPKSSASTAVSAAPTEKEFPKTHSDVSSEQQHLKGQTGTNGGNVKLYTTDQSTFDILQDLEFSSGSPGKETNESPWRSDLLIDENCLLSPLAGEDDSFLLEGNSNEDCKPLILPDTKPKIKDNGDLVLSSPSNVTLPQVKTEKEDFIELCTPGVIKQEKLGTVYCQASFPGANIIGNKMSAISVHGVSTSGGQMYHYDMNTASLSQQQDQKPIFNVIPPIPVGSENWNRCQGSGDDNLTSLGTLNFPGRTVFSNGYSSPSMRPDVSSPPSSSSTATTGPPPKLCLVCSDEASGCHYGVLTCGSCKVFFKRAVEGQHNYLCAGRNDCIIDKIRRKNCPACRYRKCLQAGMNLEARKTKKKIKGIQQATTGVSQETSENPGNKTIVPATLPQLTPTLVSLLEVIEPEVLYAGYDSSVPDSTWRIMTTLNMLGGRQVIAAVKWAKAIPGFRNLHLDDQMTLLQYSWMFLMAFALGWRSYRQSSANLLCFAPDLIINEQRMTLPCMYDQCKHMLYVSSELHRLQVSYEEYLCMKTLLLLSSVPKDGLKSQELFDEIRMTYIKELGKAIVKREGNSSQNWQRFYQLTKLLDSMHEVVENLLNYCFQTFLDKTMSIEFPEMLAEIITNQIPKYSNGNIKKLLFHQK
Procedure, shortened: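 MMTV-bla HeLa beta-lactamase reporter cells in 1% charcoal/dextran FBS medium, compounds up to 92 uM for 18 h at 37 C, CCF4 readout; normalized to 0.1 uM dexamethasone (100%), EC50 and efficacy from Hill fits.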

[3] = qHTS assay for small molecule agonists of the antioxidant response element (ARE) signaling pathway (AID 651741; active means well fitted activation curve with a large enough effect in the signal ratio; the % refers to the signal ratio; further: potency means the concentration at half of the fitted maximal effect)
Procedure, shortened: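 HepG2 ARE-bla reporter cells, 2,000/well; 5 h settle at 37 C/5% CO2; compound pin transfer (23 nL, DMSO); 16 h at 37 C; LiveBLAzer B/G FRET substrate, 2 h RT; fluorescence intensity read.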

[4] = qHTS assay for environmental chemicals that activate the Aryl hydrocarbon Receptor (AhR) signaling pathway (AID 651777; active means well fitted curve in the direction sought with a large enough effect; an effect the other way counts as inactive or inconclusive; further: % of control where 0% means no effect; nearly all actives have a fitted effect of over 15% in size); settings: 1A2-DRE human hepatoma cells, luciferase, 24 h; activation: stronger effect = higher value
Procedure, shortened: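 Quantitative HTS in stably transfected human liver-derived cells whose luciferase gene sits downstream of the CYP1A2 promoter and dioxin response element. After 24 hr exposure at 37 C, One-Glo luminescence was measured.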

[5] = molecular target: Peroxisome proliferator-activated receptor alpha (Homo sapiens) (UniProt Q07869); assay: qHTS assay for small molecule agonists of the peroxisome proliferator-activated receptor alpha (PPARalpha) signaling pathway (AID 651778; active means well fitted curve in the direction sought with a large enough effect; an effect the other way counts as inactive or inconclusive; further: % of control where 0% means no effect); settings: PathHunter PPARalpha complementation, chemiluminescence, 6 h; max response: stronger effect = higher value
Sequence of Peroxisome proliferator-activated receptor alpha (Homo sapiens) (Q07869 whole entry, looked up, the tested form may be a part): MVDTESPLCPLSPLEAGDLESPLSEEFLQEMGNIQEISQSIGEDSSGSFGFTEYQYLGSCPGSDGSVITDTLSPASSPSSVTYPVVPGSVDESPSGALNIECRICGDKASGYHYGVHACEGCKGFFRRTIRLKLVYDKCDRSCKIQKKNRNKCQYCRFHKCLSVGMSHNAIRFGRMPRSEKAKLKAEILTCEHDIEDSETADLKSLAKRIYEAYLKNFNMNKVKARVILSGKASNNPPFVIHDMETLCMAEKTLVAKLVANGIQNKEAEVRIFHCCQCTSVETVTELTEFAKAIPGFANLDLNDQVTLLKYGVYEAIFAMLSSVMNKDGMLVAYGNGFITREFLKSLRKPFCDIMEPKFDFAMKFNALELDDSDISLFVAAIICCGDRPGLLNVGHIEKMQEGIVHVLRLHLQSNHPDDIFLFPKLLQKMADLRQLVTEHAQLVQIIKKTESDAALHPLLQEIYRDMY
Procedure, shortened: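 Enzyme-fragment complementation assay in which ligand-bound PPARalpha translocates and forms an active enzyme that generates chemiluminescence. Cells were plated overnight, exposed to compound for 6 hr at 37 C, and then given detection reagent for 60 min at room temperature.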

[6] = qHTS assay for small molecule agonists of the antioxidant response element (ARE) signaling pathway measured by Nrf2-dependant transcriptional activity (AID 720636; active means well fitted curve in the direction sought with a large enough effect in the repeat runs; an effect the other way counts as inactive or inconclusive; further: potency means the concentration at half of the fitted maximal effect; on activation: % of control where 0% means no effect)
Procedure, shortened: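 Quantitative HTS format in HepG2 cells stably expressing an ARE-luciferase reporter; 16 hr compound treatment at 37 C, luciferase signal detected with ONE-Glo.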

[7] = qHTS assay for cell viability of the p53RE-bla HCT-116 cell line (AID 743292; active means well fitted curve in the direction sought with a large enough effect; an effect the other way counts as inactive or inconclusive; further: on the % scale 0 is the no-effect control and ±100 the full control effect; nearly all actives have a fitted effect of over 55% in size)
Procedure, shortened: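 Viability of compound-treated p53RE-bla HCT-116 cells is taken from ATP-dependent luciferase luminescence. Treatment lasts 16 h at 37 C after a 5 h settling period; detection follows 30 min at room temperature.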

[8] = qHTS assay for small molecule activators of the human pregnane X receptor (PXR) signaling pathway (AID 720659; call rule not given here; further: 0% is about no effect)
[9] = molecular target: Peroxisome proliferator-activated receptor delta (Homo sapiens) (UniProt Q03181); assay: qHTS assay for small molecule agonists of peroxisome proliferator-activated receptor delta signaling (AID 588534);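 further: 0% = DMSO basal wells and 100% = positive control agonist at 10 µM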
Sequence of Peroxisome proliferator-activated receptor delta (Homo sapiens) (Q03181 whole entry, looked up): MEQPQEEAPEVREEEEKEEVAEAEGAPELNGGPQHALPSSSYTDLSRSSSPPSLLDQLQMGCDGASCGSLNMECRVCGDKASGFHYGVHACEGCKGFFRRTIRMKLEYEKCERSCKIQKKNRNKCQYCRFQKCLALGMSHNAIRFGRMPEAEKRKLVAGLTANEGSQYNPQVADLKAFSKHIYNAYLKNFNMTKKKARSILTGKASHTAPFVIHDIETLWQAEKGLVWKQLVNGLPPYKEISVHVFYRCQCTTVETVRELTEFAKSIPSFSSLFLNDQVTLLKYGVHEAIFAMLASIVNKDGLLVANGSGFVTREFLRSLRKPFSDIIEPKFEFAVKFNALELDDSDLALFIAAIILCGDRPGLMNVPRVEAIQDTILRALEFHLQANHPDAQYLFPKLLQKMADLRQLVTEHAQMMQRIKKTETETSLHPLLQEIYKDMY
Procedure, shortened: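 Titration series tested in agonist mode on beta-lactamase reporter cells; 18 hrs at 37 C after a 5 hr pre-incubation. Readout: CCF4 fluorescence, 2 hrs RT. Hill equation gives EC50 and maximal response.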

[10] = molecular target: Thyroid hormone receptor beta (Homo sapiens) (UniProt P10828); assay: qHTS assay for small molecule agonists of thyroid hormone receptor beta signaling (AID 588545);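 further: 0% = DMSO only and 100% = 10 nM T3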
Sequence of Thyroid hormone receptor beta (Homo sapiens) (P10828 whole entry, looked up): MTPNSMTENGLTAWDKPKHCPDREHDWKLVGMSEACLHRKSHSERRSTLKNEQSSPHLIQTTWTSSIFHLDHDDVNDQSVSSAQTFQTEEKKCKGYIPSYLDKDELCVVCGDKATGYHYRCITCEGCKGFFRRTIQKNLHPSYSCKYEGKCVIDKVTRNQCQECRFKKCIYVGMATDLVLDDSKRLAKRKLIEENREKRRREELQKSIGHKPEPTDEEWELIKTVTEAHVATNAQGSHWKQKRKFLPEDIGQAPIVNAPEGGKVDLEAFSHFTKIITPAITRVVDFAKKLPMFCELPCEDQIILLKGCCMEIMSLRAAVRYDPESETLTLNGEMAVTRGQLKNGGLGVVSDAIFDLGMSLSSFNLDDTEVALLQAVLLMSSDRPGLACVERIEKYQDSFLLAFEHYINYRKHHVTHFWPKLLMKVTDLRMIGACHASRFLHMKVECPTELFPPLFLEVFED
Procedure, shortened: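 TR-UAS-bla GripTite HEK 293 cells (2500/well, medium with 2% charcoal/dextran FBS) were treated in agonist mode for 18 h at 37 C, titrated. Beta-lactamase was read by CCF4 ratio after 2 h; normalized to 10 nM T3 (100%) and DMSO, Hill-fitted for EC50 and efficacy.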

[11] = qHTS assay for small molecule antagonists of retinoid X receptor alpha signaling (AID 588546; active means well fitted inhibition curve with a large enough effect in the signal ratio, with a control signal flat, not every such curve was filed as active; the % refers to the signal ratio; further: potency means the concentration at half of the fitted maximal effect;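 on max response: cells stimulated with 9-cis-retinoic acid as agonist; on the % scale 0 is the no-effect control and ±100 the full control effect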); settings: HEK293T RXRa-UAS-bla, beta-lactamase ratio, antagonist mode; measured here: W530 green channel, cytotoxicity proxy
Procedure, shortened: (§1)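 Beta-lactamase reporter inhibition, read as CCF4 fluorescence ratio (ex 405, em 460/530 nm) after 2 h at RT. HEK293T UAS-bla cells, 2500/well, were stimulated with 9-cis-RA at 500 or 100 nM final alongside test compound for 18 h at 37 C.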

[12] = molecular target: Retinoic acid receptor RXR-alpha (Homo sapiens) (UniProt P19793); assay: as above; settings: HEK293T RXRa-UAS-bla, beta-lactamase ratio, antagonist mode
Sequence of Retinoic acid receptor RXR-alpha (Homo sapiens) (P19793 whole entry, looked up): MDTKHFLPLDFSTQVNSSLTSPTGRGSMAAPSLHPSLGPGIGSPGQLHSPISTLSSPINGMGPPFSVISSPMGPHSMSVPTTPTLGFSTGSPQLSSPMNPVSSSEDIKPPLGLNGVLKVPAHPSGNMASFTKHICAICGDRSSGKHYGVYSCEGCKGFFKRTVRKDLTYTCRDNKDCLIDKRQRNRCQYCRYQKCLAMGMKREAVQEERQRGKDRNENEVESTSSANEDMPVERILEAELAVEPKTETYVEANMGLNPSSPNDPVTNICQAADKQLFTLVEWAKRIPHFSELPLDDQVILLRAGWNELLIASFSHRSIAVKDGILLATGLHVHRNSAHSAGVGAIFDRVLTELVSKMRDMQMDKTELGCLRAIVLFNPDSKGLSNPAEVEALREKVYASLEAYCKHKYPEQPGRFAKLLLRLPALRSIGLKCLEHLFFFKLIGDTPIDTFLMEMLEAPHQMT
Procedure, shortened: as §1

[13] = qHTS assay for small molecule agonists of the antioxidant response element (ARE) signaling pathway measured by Nrf2-dependant transcriptional activity - cell viability counter screen (AID 720653; active means well fitted curve in the direction sought with a large enough effect in the repeat runs; an effect the other way counts as inactive or inconclusive; further: on the % scale 0 is the no-effect control and ±100 the full control effect); settings: ARE-bla HepG2 viability, CellTiter-Glo ATP luminescence, 16 h; max response: stronger effect = lower value
Procedure, shortened: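 ARE-bla HepG2 cells treated with compounds for 16 h at 37C; this counter screen measures viability as intracellular ATP by CellTiter-Glo luminescence after 30 min at room temperature.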

In the case of `CC(C)(C)c1ccc(CSc2cnn(C(C)(C)C)c(=O)c2Cl)cc1`, the activation [1] was 6.79% (inactive), the activation [2] was -0.474% (inactive) and the Potency [3] was 0.0969 µM (active). The activation [4] was -3.11% (inactive), the max response [5] was -6% (inactive) and the Potency [6] was “inactive”. The Potency [7] was “inactive” and the outcome [8] was “inactive”.

For `C(=C/c1ccccc1)/c1ccccc1`, the activation [1] was -2.54% (inactive) and the outcome [9] was “inactive”.

For `CSc1ccc(Cl)cc1`, the activation [1] was -0.0441% (inactive) and the outcome [9] was “inactive”.

With `C=C(C)C(=O)OCC(C)C` the activation [1] was -0.219% (inactive) and the outcome [9] was “inactive”.

In the case of `CO[Si](CCCOCC1CO1)(OC)OC` (stereo not drawn), the activation [1] was -0.427% (inactive) and the outcome [9] was “inactive”.

In the case of `CC(=O)OC1CC(C)OC(C)O1` (stereo not drawn), the activation [1] was -3.17% (inactive) and -0.0131% (inactive) and the outcome [9] was “inactive”.

For `CCC(C)O` (stereo not drawn), the activation [1] was 0.0237% (inactive) and the outcome [9] was “inactive”.

In the case of `CC(C)(C)[C@H](O)[C@H](Cc1ccc(Cl)cc1)n1cncn1`, the activation [1] was -2.05% (inactive) and 0.498% (inactive) and the outcome [9] was “inactive”.

With `NN(c1ccccc1)c1ccccc1` the activation [1] was -1.98% (inactive) and the outcome [9] was “inactive”.

In the case of `CCCCCCCCCCCCCCCCN(C)C`, the activation [1] was 3.83% (inactive) and the outcome [9] was “inactive”.

For `Fc1ccc(Oc2ccnc3cc(Cl)cc(Cl)c23)cc1`, the activation [1] was -3.06% (inactive), the activation [2] was -6.4% (inactive) and the Potency [10] was “inactive”. The max response [11] was 20.3%, the Potency [12] was 39.8 µM (active) and the Potency [3] was 21.7 µM (active). For the same molecule, the activation [4] was 15% (inactive), the max response [5] was 3.62% (inactive) and the Potency [6] was 34.4 µM (active). For the same molecule, the max response [13] was -31.6% (inactive) and the Potency [7] was “inactive”.

With `CCCCC(CC)COS(=O)(=O)O` (stereo not drawn) the activation [1] was 1.45% (inactive) and the outcome [9] was “inactive”.

In the case of `COc1cc(Cl)c(OC)cc1N`, the activation [1] was -0.889% (inactive) and the outcome [9] was “inactive”.

With `CC(C)(C)c1cc(C(C)(C)C)c(O)c(C(C)(C)C)c1` the activation [1] was 8.66% (inactive) and the outcome [9] was “inactive”.

For `OB(O)O`, the activation [1] was 1.87% (inactive) and 2.1% (inactive) and the outcome [9] was “inactive”.

For `CN(C)CCCCl`, the activation [1] was -3.17% (inactive) and the outcome [9] was “inactive”.

For `O=C(O)c1ccc([N+](=O)[O-])cc1`, the activation [1] was -2.8% (inactive) and 1.45% (inactive) and the outcome [9] was “inactive”.

For `CCCCCCCCCc1ccccc1`, the activation [1] was 2.7% (inactive) and the outcome [9] was “inactive”.

In the case of `Cc1ccc(N=Nc2c(O)ccc3ccccc23)c(C)c1`, the activation [1] was -0.864% (inactive) and the outcome [9] was “inactive”.

With `CCCCCCCCCCCO` the activation [1] was -0.12% (inactive) and the outcome [9] was “inactive”.

For `Nc1cc(Cl)nc(C(=O)O)c1Cl`, the activation [1] was -2.93% (inactive) and the outcome [9] was “inactive”.

For `CCOCCOCC`, the activation [1] was -1.11% (inactive) and the outcome [9] was “inactive”.

With `C[Si](Cl)(Cl)c1ccccc1` the activation [1] was 0.0023% (inactive) and the outcome [9] was “inactive”.

For `NC=O`, the activation [1] was -0.541% (inactive) and the outcome [9] was “inactive”.

For `O=C(O)CCSSCCC(=O)O`, the activation [1] was -1.56% (inactive) and the outcome [9] was “inactive”.

With `C[Si]1(C)O[Si](C)(C)O[Si](C)(C)O1` the activation [1] was -0.282% (inactive) and the outcome [9] was “inactive”.

For `Cc1ccc(C(=O)O)cc1`, the activation [1] was -1.14% (inactive) and the outcome [9] was “inactive”.

With `C/C=C1\CC2C=CC1C2` (stereo not drawn) the activation [1] was 0.0193% (inactive) and the outcome [9] was “inactive”.

With `C=Cc1ccccc1Cl` the activation [1] was 0.519% (inactive) and the outcome [9] was “inactive”.

In the case of `Oc1c(Cl)ccc(Cl)c1Cl`, the activation [1] was -2.11% (inactive) and the outcome [9] was “inactive”.

For `BrC1CCC(Br)C(Br)CCC(Br)C(Br)CCC1Br` (stereo not drawn), the activation [1] was 3.55% (inactive) and the outcome [9] was “inactive”.

In the case of `C=Cc1ccccc1C=C`, the activation [1] was -0.167% (inactive) and the outcome [9] was “inactive”.

For `O=[N+]([O-])c1cccc(Cl)c1Cl`, the activation [1] was -2.65% (inactive) and -2.56% (inactive) and the outcome [9] was “inactive”.

In the case of `CN(C)CCCNCCCN`, the activation [1] was 2.54% (inactive) and the outcome [9] was “inactive”.

In the case of `CC(=O)CC(=O)Nc1ccc(C)cc1C`, the activation [1] was 0.192% (inactive) and the outcome [9] was “inactive”.

With `CCC(C)(C)C(=O)O` the activation [1] was 0.339% (inactive) and the outcome [9] was “inactive”.

In the case of `CC1COCc2cc3c(cc21)C(C)(C)C(C)C3(C)C` (stereo not drawn), the activation [1] was 0.585% (inactive) and the outcome [9] was “inactive”.

With `COc1ccc(N)c(C)c1` the activation [1] was -1.77% (inactive) and the outcome [9] was “inactive”.

For `CCCCCCc1ccc(-c2ccc(C#N)cc2)cc1`, the activation [1] was -1.9% (inactive) and the outcome [9] was “inactive”.
